The campaign covered roughly 310,000 compounds. About 2,200 (0.71%) showed an effect of 50% or more. The effect is printed as a negative number. What follows is part of a selection rich in strong results, with near analogues and random picks from the rest.
The compounds below were run against human ether-à-go-go-related gene (hERG) potassium channel (human, UniProt Q12809) (assay: primary screen, population patch clamp on CHO cells stably expressing hERG; higher = less effect of the substance).
Chain of human ether-à-go-go-related gene (hERG) potassium channel (Q12809 whole entry, looked up): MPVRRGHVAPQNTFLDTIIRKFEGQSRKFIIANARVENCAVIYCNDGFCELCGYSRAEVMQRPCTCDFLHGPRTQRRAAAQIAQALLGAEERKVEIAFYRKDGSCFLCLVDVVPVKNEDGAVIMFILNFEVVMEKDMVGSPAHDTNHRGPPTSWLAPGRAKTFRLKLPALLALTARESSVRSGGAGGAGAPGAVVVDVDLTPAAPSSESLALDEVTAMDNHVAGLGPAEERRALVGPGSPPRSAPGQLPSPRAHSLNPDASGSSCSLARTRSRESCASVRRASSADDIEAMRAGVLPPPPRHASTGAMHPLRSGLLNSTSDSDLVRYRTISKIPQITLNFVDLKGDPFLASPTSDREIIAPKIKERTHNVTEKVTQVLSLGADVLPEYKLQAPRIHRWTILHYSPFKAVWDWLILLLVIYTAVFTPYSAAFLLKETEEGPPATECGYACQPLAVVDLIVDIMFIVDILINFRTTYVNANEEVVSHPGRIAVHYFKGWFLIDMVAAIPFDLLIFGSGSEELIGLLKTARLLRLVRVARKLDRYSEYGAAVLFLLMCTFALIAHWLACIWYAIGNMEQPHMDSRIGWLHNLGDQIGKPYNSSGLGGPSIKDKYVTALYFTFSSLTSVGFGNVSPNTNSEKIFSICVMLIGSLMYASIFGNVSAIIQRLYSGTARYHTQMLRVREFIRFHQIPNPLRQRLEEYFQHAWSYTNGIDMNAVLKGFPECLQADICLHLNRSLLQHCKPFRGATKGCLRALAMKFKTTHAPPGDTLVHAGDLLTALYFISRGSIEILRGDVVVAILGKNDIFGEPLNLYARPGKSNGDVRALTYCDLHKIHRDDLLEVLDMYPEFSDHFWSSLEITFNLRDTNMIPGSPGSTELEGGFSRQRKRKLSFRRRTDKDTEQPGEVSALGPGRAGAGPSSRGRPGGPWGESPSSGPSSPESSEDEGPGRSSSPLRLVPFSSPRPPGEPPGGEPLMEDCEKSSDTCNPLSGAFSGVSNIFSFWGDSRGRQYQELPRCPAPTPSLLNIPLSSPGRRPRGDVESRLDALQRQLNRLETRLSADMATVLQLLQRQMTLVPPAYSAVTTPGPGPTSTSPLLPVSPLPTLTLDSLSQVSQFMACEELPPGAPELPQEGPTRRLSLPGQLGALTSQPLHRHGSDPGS

Row | SMILES | hERG current change (%, negative = inhibition) at 1uM
1 | O=C(Nc1ccc(F)cc1)C(c1ccccc1)N1CCN(CC(=O)N2CCOCC2)CC1 (centres unmarked) | -14.5%
2 | Cc1cc(C)cc(NC(=O)CN2CCC(NC(=O)c3cccc(F)c3)CC2)c1 | 4.29%
3 | CCN1CCN(C(=O)c2cc3c(=O)n(C)c4ccccc4c3n2C)CC1 | 8.54%
4 | CCOC(=O)N1CCC(N2CCCC(C(=O)c3ccccc3OC)C2)CC1 (centres unmarked) | -59.3%
5 | O=C(NCCCn1ccnc1)/C(=C\c1ccc(Br)cc1)NC(=O)c1ccccc1 | -82.1%
6 | CC(C)c1ccccc1OS(N)(=O)=O | 4.02%
7 | CSc1oc(-c2cccs2)nc1S(=O)(=O)c1ccccc1 | 4.25%
8 | Cc1ccc2nc3c(cc(C(=O)NC4CCS(=O)(=O)C4)n3Cc3ccccc3)c(=O)n2c1 (centres unmarked) | 21.4%
9 | CCCN1CCC(=O)N([C@H](CSc2ccc(OC)cc2)c2ccccc2)CC1 | -81.7%
10 | CCOC(=O)C1=C(C)NC(=S)N(C(C)=O)C1c1ccc(Cl)cc1 (centres unmarked) | 9.38%
11 | C/C=C/c1ccc(OCCNCc2ccccc2)c(OC)c1.O=C(O)C(=O)O | 4.38%
12 | CCOC(=O)c1cnc2c(C(=O)OC)cccc2c1NCCN1CCOCC1 | -47.1%
13 | COc1cccc(NC(=O)C(NCC(C)(C)CN(C)C)c2ccccc2)c1.O=C(O)C(=O)O (centres unmarked) | -12.7%
14 | COc1ccccc1C(=O)Nc1ccnn1C1CCN(Cc2cnn(C)c2C)CC1 | -28.8%
15 | O=C(O)c1ccccc1C(=O)Nc1ccc(Br)c(C(F)(F)F)c1 | 2.61%
16 | CCOC(=O)c1cnc2c(OC)cccc2c1Nc1ccc2c(c1)OCCO2 | -3.26%
17 | CCn1c(=O)c(C(=O)CN2CCN(Cc3ccc4c(c3)OCO4)CC2)c(N)n(Cc2ccccc2)c1=O | -67.4%
18 | CCCc1cc(=O)n2[nH]c(NCc3c(F)cccc3Cl)nc2n1 | 12.7%
19 | COc1ccc(C(=O)N2CCCN(C)CC2)cc1S(=O)(=O)N1CCCc2ccccc21 | 1.09%
20 | CC(C1CC1)N(C(=O)NC1CCS(=O)(=O)C1)c1ccccc1 (centres unmarked) | 6.55%
21 | CC/C(=N/Nc1ccccc1)c1cnnc(-c2ccccc2)n1 | 0.406%
22 | O=C(NCC1CCN(Cc2ccccc2Cl)CC1)Nc1cccc(Cl)c1 | -62.3%

Row | SMILES | hERG current change (%, negative = inhibition) at 1uM
23 | CCO[C@@H]1OC(C(=O)N2CCN(C)CC2)=C[C@H](c2csc3ccccc23)[C@H]1CCCO | 0.669%
24 | Cc1cc(C)cc(-c2nnc(SCC(=O)c3ccc4c(c3)OCCO4)o2)c1 | 16%
25 | C(=NCCCN1CCOCC1)c1ccc2c(c1)OCO2 | 16.1%
26 | COc1ccc(C(=O)NC2CC2)cc1OC1CCN(Cc2cnn(C)c2)CC1 | 6.61%
27 | C#CC(CO)N(CCN(Cc1ccccc1)C(C#C)CO)Cc1ccccc1 (centres unmarked) | 9.58%
28 | Cc1ccsc1C(=O)C1CCCN(Cc2cnc(N)nc2)C1 (centres unmarked) | 4.23%
29 | CCCCN(C)CCN1C(=O)C2C(C(=O)Nc3ccc(OC)cc3)C3C=CC2(O3)C1C(=O)NC1CCCCC1 (centres unmarked) | 3.44%
30 | COc1cccc(CN2C(=NC(=O)C3CC3)SC3CS(=O)(=O)CC32)c1 (centres unmarked) | 14.8%
31 | CCCc1[nH]n(-c2nc3ccccc3s2)c(=O)c1C=NCC(C)C | 6.14%
32 | CC(=O)c1ccc(NC(=O)CSc2n[nH]c(-c3cccnc3)n2)cc1 | 14.1%
33 | CCC(=O)O[C@]1(C(=O)CCl)[C@@H](C)C[C@H]2[C@@H]3CCC4=CC(=O)C=C[C@]4(C)[C@@]3(F)[C@@H](O)C[C@@]21C | 18%
34 | Cc1cc(NC(=O)c2cc(-c3ccccc3)on2)n(-c2ccccc2)n1 | 7.88%
35 | O=C(NNC(=O)C1CCCO1)c1ccc(Br)cc1 (centres unmarked) | 8.75%
36 | Nc1nc(CN2CCN(c3ccccn3)CC2)nc(Nc2ccc(F)cc2)n1 | -49%
37 | CC(=O)c1c(N2CCN(c3ccc(F)cc3)CC2)nc(=S)n(-c2ccccc2)c1C | -69.3%
38 | CSc1nc2nc3c(c(=O)n2[nH]1)CCC3 | 1.88%
39 | CC(C(=O)Oc1ccc2c(c1)OCO2)N1C(=O)c2ccccc2C1=O (centres unmarked) | -1.93%
40 | COCCNC(=O)CSc1nc2ccccc2c(=O)n1CCC(=O)N1CCN(c2ccccc2)CC1 | 6.84%
41 | O=C(CCS(=O)(=O)c1ccc(Br)cc1)N1CCN(c2ccccc2Cl)CC1 | 2.11%
42 | COc1ccc(CN2CCN(c3ccccn3)CC2)c(OC)c1C.O=C(O)C(=O)O | 5.42%
43 | CN(C)c1ccc(CN(C(=O)/C=C/c2ccco2)C2CCS(=O)(=O)C2)cc1 (centres unmarked) | 11.7%
44 | N#Cc1nc(COc2cccc(Cl)c2)oc1NCc1ccncc1 | -53.8%
